Screening results as filed in PubChem BioAssay.
Gli-Sufu block – Gli-Sufu pathway antagonists, primary screen, luciferase luminescence, Sufu-KO-LIGHT cells, uHTS | Sufu-KO-LIGHT fibroblasts, Gli luciferase reporter luminescence | inhibition, % at 5 µM | 340,000 compounds, 0.74% hits;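 active = inhibition above about 55%, limit read from the data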;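 note: 0% = DMSO-treated cells and 100% = wells with medium but no cells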
NCOA1 inh – SRC1 coactivator transcriptional activity inhibitors, primary screen, cell-based, luminescence; HEK293 GAL4-SRC1 luciferase reporter; 360,000 compounds, 0.12% hits; inhibition, % at 3.6 µM; Nuclear receptor coactivator 1 (Homo sapiens), Q15788; AID 588354, 2011;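 active = inhibition above the campaign mean plus 3 SD, with each screening campaign given its own cutoff, cut at about 60% in these data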;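 note: 0% = DMSO treated cells and 100% = gossypol at 36 µM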
NR2F2 inh – NR2F2 transcriptional activity inhibitors, primary screen, cell-based, luciferase reporter, HEK293T, luminescence; 370,000 compounds, 0.7% hits; inhibition, % at 8.6 µM; HEK293T NGFI-A luciferase reporter;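 active = inhibition above a per-plate cutoff, mean inhibition of test wells between control levels plus 3 SD, cut at about 38% in these data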;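 note: cells cotransfected with COUP-TFII expression vector driving the NGFI-A reporter; 0% = median of COUP-TF2 test wells and 100% = reporter-only cells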
NCOA3 inh – SRC3 coactivator transcriptional activity inhibitors, primary screen, cell-based, luminescence; AID 588352, 2011; 360,000 compounds, 0.17% hits; inhibition, % at 3.6 µM; HEK293 GAL4-SRC3 luciferase reporter;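 active = inhibition above a per-campaign cutoff, the mean of all compounds plus 3 SD, cut at about 60% in these data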;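 note: 0% = DMSO-treated cells and 100% = gossypol-treated cells at 36 µM; higher means less SRC3-driven luciferase light from the GAL4 reporter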
LRH-1 inv ag – LRH-1 (NR5A2) inverse agonists, primary screen, cell-based, luminescence, HEK293T, StAR-luciferase reporter; Nuclear receptor subfamily 5 group A member 2 (Homo sapiens), O00482; LRH-1 transfected, 24 h; inhibition, % at 3.6 µM; 360,000 compounds, 0.13% hits; AID 602396, 2012;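 active = inhibition above the mean inhibition of all tested compounds plus 3 SD, cut at about 73% in these data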;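 note: 0% = DMSO wells and 100% = reporter-only cells lacking LRH-1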
NCOA2 inhibitor – inhibition of GAL4-SRC2 driven luciferase reporter, primary screen, SRC2 inhibitor project, cell-based, luminescence; HEK293 GAL4-SRC2 luciferase reporter; Nuclear receptor coactivator 2 (Homo sapiens), Q15596; inhibition, % at 9 µM; AID 651957, 2012; 370,000 compounds, 0.17% hits;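 active = inhibition above the mean inhibition of all tested compounds plus 3 SD, set per campaign, cut at about 52% in these data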;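 note: 0% = DMSO treated cells and 100% = cells given Gossypol at 36 µM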
VP16 Luc counter – Gal4-VP16 luciferase reporter inhibitors, counter-screen for COUP-TFII antagonist project, cell-based, luminescence, HEK293. 2,500 compounds, 25% hits. inhibition, % at 8.5 µM. shares compounds with NR2F2 inh; in the data active = inhibition above about 13%
COUP-TFII conf – NR2F2 transcriptional activity inhibitors, confirmation, cell-based, luciferase reporter, HEK293, triplicate | shares compounds with NR2F2 inh | HEK293 NGFI-A luciferase reporter, luminescence | inhibition, % at 8.5 µM | 2,500 compounds, 45% hits | AID 687008, 2013;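 active = mean inhibition over three repeats above a set limit taken from the earlier primary screen, cut at about 38% in these data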;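 note: 100% = cells given the luciferase reporter alone without the COUP-TF2 vector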
* = called active by the depositor; . = not tested or not shown. Only some compounds are listed: those with a hit (about 1.3% of all), similar ones and a draw of the others.

SMILES	Gli-Sufu block	NCOA1 inh	NR2F2 inh	NCOA3 inh	LRH-1 inv ag	NCOA2 inhibitor	VP16 Luc counter	COUP-TFII conf
Cc1cc(OCC(=O)Nc2ccncc2)cc(C)c1Cl	-16	22	57*	14	23	34	-5	32
COc1ccccc1OCC(=O)NNC(=O)C1CCN(c2ncnc3sc(C)c(C)c23)CC1	-8	-12	2	36	1	17	.	.
CCc1ccc2cc(F)cc(F)c2n1	.	8	15	14	-14	2	.	.
Cc1c(CCC(=O)N[C@@H](CCCNC(N)=O)C(=O)O)c(=O)oc2cc3oc4c(c3cc12)CCCC4	20	11	53*	-1	-1	68*	29*	29
Cc1ccc(-n2c(SCc3c(Cl)cccc3Cl)nnc2-c2ccco2)cc1	.	.	5	.	.	-5	.	.
CCn1c(=NC(=O)CS(=O)(=O)c2ccc(F)cc2)sc2cccc(OC)c21	48	-4	-3	4	-8	-33	.	.
CC(C)C[C@@H]1COc2cccc(NC3CC3)c2S(=O)(=O)N1	.	.	-1	.	.	-4	.	.
CCCC(=O)OC[C@H]1CN(C2CCCC2)S(=O)(=O)c2c(Oc3ccccc3)cccc2O1	.	.	5	.	.	17	.	.
OCCCNc1ncnc2c1ncn2[C@H]1CN(Cc2ccco2)C[C@@H](CO)O1	.	3	1	0	0	-10	.	.
Cc1ccc(Nc2nc(-c3ccc(S(=O)(=O)N4CCOCC4)cc3)cs2)cc1	6	11	38*	9	21	9	0	18
CC1CCN(c2ncnc3ccccc23)CC1	21	-8	45*	10	19	5	-1	17
COc1cccc(C(C)(O)c2nc(-c3ccc(N(C)C)cc3)cs2)c1 (stereo not drawn)	.	13	55*	-9	10	15	-22	34
COc1ccc(-c2csc(NC(=O)Cc3ccccc3F)n2)cc1OC	36	9	49*	0	6	-6	-14	2
Cc1ccc2c(C)c(C(=O)N3CCCCC3CO)oc2c1C (stereo not drawn)	-30	-65	-7	-19	-42	-25	.	.
COc1cccc(CNc2nc3cc(-c4cccc(OC)c4)sc3c(=O)n2C)c1	.	-8	10	-34	1	-2	.	.
Cc1cc(C(=O)Nc2ccccc2)c(C)o1	-4	-29	-15	-31	-9	-1	.	.
CCOc1ccc(OCC)c(NC(=O)C2CCCN2S(=O)(=O)c2cccc3cccnc23)c1 (stereo not drawn)	-3	12	40*	24	7	-38	1	12
COc1ccc(CNCC(O)(c2ccccc2)c2ccc(F)cc2)cc1OC (stereo not drawn)	17	2	15	27	22	19	.	.
Cc1ccc(-n2ncc3c2CCCC3NC(=O)c2ocnc2C)cc1C (stereo not drawn)	59*	21	66*	27	35	18	6	61*
COc1ccccc1NC(=O)c1cccc(S(=O)(=O)N2CCN(c3ccccc3)CC2)c1	8	5	42*	-43	5	16	-5	6
NC(Cc1ccc(Cl)cc1)c1csc(NC(=O)NCC2CCCCC2)n1 (stereo not drawn)	.	-4	81*	12	-8	60*	2	0
COc1cc(CC2COC(=O)C2(O)Cc2ccc(O)c(OC)c2)ccc1O (stereo not drawn)	17	19	53*	20	22	3	-2	25
O=C(Nc1cccc(Br)c1)c1ccc(Cl)c(S(=O)(=O)N2CCOCC2)c1	20	17	59*	21	6	31	-6	57*
Cc1ccc(OCCN2CCN(C(=O)CCC(=O)Nc3nnc(CC(C)C)s3)CC2)cc1	7	32	56*	24	25	8	4	33
CCOC(=O)c1cccc(NC(=O)C2CCCN2S(=O)(=O)c2cccc3cccnc23)c1 (stereo not drawn)	0	-29	0	3	-4	7	.	.
SMILES	Gli-Sufu block	NCOA1 inh	NR2F2 inh	NCOA3 inh	LRH-1 inv ag	NCOA2 inhibitor	VP16 Luc counter	COUP-TFII conf
CC(C)(C)OC(=O)NCc1ccccc1/C=C/S(=O)(=O)NCc1ccccc1	.	.	-12	.	.	0	.	.
CC(=O)N1CCSc2ccc(S(=O)(=O)Nc3cccc(C)c3)cc21	17	17	37*	12	26	1	-5	7
COc1cccc(C(=O)N/N=C(/CCC(=O)O)c2ccccc2)c1	-1	-39	-31	-21	-30	-44	.	.
CCCCCCCCCCn1c2c(c(=N)c3c1CCC3)CCC2	92*	70*	81*	79*	96*	27	21*	79*
O=C(Nc1ccccc1)C1CCN(c2nccs2)CC1	5	-11	-6	19	-4	-10	.	.
COc1ccccc1C(=O)Nc1nc2ccccc2[nH]1	75*	84*	98*	80*	84*	94*	87*	100*
FC(F)(F)c1cnc(N2CCCN(C(=S)Nc3ccccc3)CC2)c(Cl)c1	12	8	39*	25	6	-3	-7	25
O=C(Nc1ccccc1)c1cccc(C(=O)Nc2ccccc2)n1	32	2	3	-1	16	27	.	.
O=C(c1ccc(F)cc1)C1CCN(c2ncnc3sccc23)CC1	.	.	63*	.	.	.	3	56*
Cc1ccc(-n2c(C)c3c(C)nnc(C)c3c2C)cc1C	30	8	-15	-13	3	-30	.	.
CC(C)c1ccc(/C=C(\c2nc3ccccc3[nH]2)S(=O)(=O)c2ccccc2)cc1	-22	28	40*	73*	57	53*	31*	27
CC(C)(C)c1ccc(C(=O)Nc2ccc(CC(=O)O)cc2)o1	53	59	95*	58	53	87*	84*	91*
O=C(Nc1ccncc1)c1cccc(S(=O)(=O)N2CCN(c3ccc(F)cc3)CC2)c1	32	22	47*	17	25	23	7	31
